GluA2 TARP mod – modulates AMPAR-stargazin complexes; O88602+P19491; HEK293 GluA2+stargazin, membrane potential dye (FDSS), glutamate EC50; hits were called plate by plate, in both directions; calls only at 30 µM; 40,000 compounds, 3.5% hits; AID 1259245;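 active = any of four per-well response measures lying three or more SD from its plate-wide compound average, in either direction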
GIRK2 act – Activates human GIRK2-containing potassium channels. P48051. 34,000 tested, under 10 active. AID 1259324. HEK293 GIRK2/NPY4 cells, thallium flux fluorescence. activation (% efficacy), % for hits at 37.5 µM;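 active = primary screen hit, no activity in plain HEK293 cells, and in GIRK2-only cells above 5% efficacy rising with concentration; inactive = the rest, including fluorescent compounds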;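 note: efficacy is normalized control-subtracted fluorescence 15 s after thallium addition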
Target sequence (P48051 whole entry, looked up): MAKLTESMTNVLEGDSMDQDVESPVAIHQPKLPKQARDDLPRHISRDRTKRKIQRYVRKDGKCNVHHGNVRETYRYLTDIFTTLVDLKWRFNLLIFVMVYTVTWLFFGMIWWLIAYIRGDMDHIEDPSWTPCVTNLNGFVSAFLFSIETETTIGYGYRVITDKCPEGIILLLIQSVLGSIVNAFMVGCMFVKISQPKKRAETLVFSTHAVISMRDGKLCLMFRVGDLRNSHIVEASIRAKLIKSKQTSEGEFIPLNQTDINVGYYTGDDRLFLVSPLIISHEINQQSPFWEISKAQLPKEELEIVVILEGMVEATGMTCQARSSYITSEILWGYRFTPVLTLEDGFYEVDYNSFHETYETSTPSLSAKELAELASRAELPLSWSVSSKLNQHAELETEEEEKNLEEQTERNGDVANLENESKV
Numbers stand for hits; - = inactive; . = not tested or not shown; + = active, no number. This excerpt belongs to a sample that is enriched for hits.

SMILES	GluA2 TARP mod	GIRK2 act
Cn1nc(NC(=O)Cc2cccs2)c2c1NC(=O)CC2c1ccccc1 (stereo unspecified)	-	-
COc1ccc2sc(N(CCN3CCOCC3)C(=O)c3cccc(F)c3)nc2c1	-	-
O=C(COc1ccc(Cl)cc1)N1CCOC(c2ccccc2)C1 (stereo unspecified)	.	-
CCSc1ccccc1C(=O)NCC(O)Cc1ccccc1 (stereo unspecified)	+	-
O=C(NCc1cccs1)NCC(O)c1ccc(C(F)(F)F)cc1 (stereo unspecified)	-	.
CCc1nnc(NS(=O)(=O)c2ccc(NC(=O)c3ccc([N+](=O)[O-])o3)cc2)s1	-	.
CCOc1cccc2c1OC(c1cccnc1)N1N=C(c3cccs3)CC21 (stereo unspecified)	-	-
COC(=O)c1ccc(C(=O)NCC2CCN(S(C)(=O)=O)CC2)cc1	-	-
CCOc1ccc2nc(N(CCN3CCOCC3)C(=O)c3ccc(S(C)(=O)=O)cc3)sc2c1	+	.
CCOc1ccc(S(=O)(=O)CCN)cc1	-	-
Cc1cccc(CC(=O)Nc2ccc3c(c2)CC(=O)N3C)c1	-	.
Cc1ccnc(C(=O)Nc2ccncc2)n1	+	-
CCN1CC(c2nc3ccccc3n2CC(=O)N2CCCCC2)CC1=O (stereo unspecified)	.	-
Cc1ccc(-n2nc3c(c2-n2cccc2)CN(C(=O)c2cnccn2)C3)cc1C	-	100.0%
CC(NC(=O)CCCc1nnc2c(=O)n(-c3ccc(Cl)cc3)ccn12)c1ccccc1 (stereo unspecified)	-	.
COc1ccc(-n2nnc(C(=O)OCc3cccc(OC)c3)c2C)cc1	-	.
O=C(c1cccc(S(=O)(=O)N2CCOCC2)c1)N1CCCc2ccccc21	-	.
O=C(CSc1ccc(-c2ccc3ccccc3c2)nn1)NCc1ccc2c(c1)OCO2	-	-
COc1ccc(OC)c2sc(N(CCN(C)C)C(=O)c3cc(C)nn3C)nc12	+	-
COc1cccc2sc(N(CC3CCCO3)C(=O)c3ccnn3C)nc12 (stereo unspecified)	.	-
COc1cc(OC)cc(C2=NC3(CCCC3)N(C(=O)c3ccc(F)cc3)C2=S)c1	-	-
O=C(NCCOc1cccc(C(F)(F)F)c1)c1ccc(Cl)c([N+](=O)[O-])c1	-	-
Cc1ccsc1C(O)CNC(=O)C(c1ccccc1)c1ccccc1 (stereo unspecified)	+	-
Cc1cc(C)c2c(n1)nn1c(NCc3ccccn3)cc(C)nc21	-	-
Cc1c(C)c(C)c(S(=O)(=O)NCC(C)(O)c2ccc3c(c2)OCO3)c(C)c1C (stereo unspecified)	-	-
SMILES	GluA2 TARP mod	GIRK2 act
O=c1nc(SCc2cccc(C(F)(F)F)c2)c2c(n1CCO)CCC2	-	-
Cn1c(=O)c2c(nc(N=Nc3c(O)[nH]c4ccccc34)n2CCc2ccccc2)n(C)c1=O	-	.
CCc1ccccc1NC(=O)Cn1c(COc2ccccc2OC)nc2ccccc21	-	-
CC1CCN(CC(O)COCCOc2ccc(Cl)cc2)CC1 (stereo unspecified)	+	.
COc1ccc(-n2c(=O)c3ccccc3n(CC(=O)NCCc3ccccc3)c2=O)cc1	-	.
Cc1ccc(N2C(=O)CCS2(=O)=O)cc1S(=O)(=O)NCCc1c[nH]c2ccccc12	-	-
COc1ccccc1NC(=O)Cn1cnc2c(-c3ccccc3)csc2c1=O	-	-
COc1cc(COCC2CCN(C(=O)CC(c3ccccc3)c3ccccc3)CC2)cc(OC)c1	-	-
c1coc(CNc2nc(N3CCCCC3)nc3ccccc23)c1	+	.
Cc1cc(C(=O)N2CCN(Cc3nnnn3-c3ccc(F)c(F)c3)CC2)no1	-	-
CCOc1ccc(C(C)C)cc1S(=O)(=O)NCCOc1ccc(-c2ccccc2)nn1	+	-
Cn1nc(CNC(=O)c2ccccc2C(=O)c2ccccc2)c2ccccc2c1=O	-	-
Cc1cc(N2CCOCC2)nc(N2CCN(C(=O)c3cnccn3)CC2)n1	+	-
COc1ccc(C(=O)Nc2nnc(-c3ccncc3)o2)cc1OC	+	.
COc1cccc(N2CC(C(=O)N3CCN(CCn4nc(C)cc4C)CC3)CC2=O)c1 (stereo unspecified)	-	-
CN1CCc2c(sc(NC(=O)c3ccc(Cl)cc3)c2-c2nc3ccccc3s2)C1	-	.
Cc1ccc(N2CCn3c2nn(CC(=O)N(C)c2ccccc2)c(=O)c3=O)cc1	-	-
CCOc1ccc(-n2nnnc2SC(C)C(=O)Nc2cccc(C(C)=O)c2)cc1 (stereo unspecified)	+	.
O=C(c1ccco1)N1CCC(Cn2cccn2)CC1	-	-
COc1cc(NC(=O)NCCNc2ccc(Nc3ccccn3)nn2)cc(OC)c1OC	-	-
Cn1c(=O)c2cc(C(=O)NCc3ccccc3)sc2n(C)c1=O	-	-
Cc1nn(C2CCS(=O)(=O)C2)c2nc(-c3ccco3)cc(C(=O)NCc3c(F)cccc3F)c12 (stereo unspecified)	-	-
Cc1nn(C2CCS(=O)(=O)C2)c2nc(-c3ccco3)cc(C(=O)NCCc3ccc(F)cc3)c12 (stereo unspecified)	+	-
O=S(=O)(NCC#CCN1CCCCC1)c1ccc2ccccc2c1	+	.
COc1ccc(-c2nnc(NC(=O)c3ccc(F)cc3)o2)cc1OC	-	-
SMILES	GluA2 TARP mod	GIRK2 act
COc1ccccc1-c1csc(/C(C#N)=C2\C=CC=CN2C)n1	+	-
C=CCOCC(O)CN1CCN(C)CC1 (stereo unspecified)	-	-
CCc1ccc(NC2CC(=O)N(c3ccc(C)cc3Br)C2=O)cc1 (stereo unspecified)	-	.
O=C(Cc1ccc(NS(=O)(=O)c2ccc3c(c2)CCCC3)cc1)NC1CC1	-	-
O=C(NCCCN1CCOC(c2ccccc2)C1)C(=O)NCc1ccc(Cl)cc1 (stereo unspecified)	.	-
Cc1ccc(-c2cc(CC(=O)Nc3nnc(C)s3)no2)cc1	.	-
C=CCn1c(N)c(C(=O)NCCC(C)C)c2nc3ccccc3nc21	-	-
COc1ccc(-c2nnc(-c3ccncc3)o2)cc1OC	+	.
COc1ccc(OC)c(Nc2nnc(Cc3ccc(C)cc3)c(=O)[nH]2)c1	-	-
O=C(NCC1(O)CCOCC1)c1cccc(Br)c1	.	-
Cn1c(=O)c2cc(C(=O)NCCC(c3ccccc3)c3ccccc3)sc2n(C)c1=O	-	-
Cc1ccc(N2CCCn3c2nc2c3c(=O)n(CC(=O)O)c(=O)n2C)cc1C	-	.
O=C(Cc1cccs1)N1CCN(c2ccc(-c3ccccn3)nn2)CC1	+	-
COc1ccc(C(=O)Nc2nnc(-c3cc(C)n(C)n3)o2)cc1OC	+	-
CCOc1ccc(CC(=O)Nc2nc3c(OC)cc([N+](=O)[O-])cc3s2)cc1	-	.
CN1C(=O)c2ccc(NC(=O)c3ccno3)cc2C1=O	+	.
COc1cccc(COC(=O)c2nnn(-c3ccc(C)cc3)c2C)c1	+	.
Cn1c(=O)c2cc(C(=O)Nc3ccc(Oc4ccccc4)cc3)sc2n(C)c1=O	-	-
COc1ccc(C(=O)Nc2sc3c(c2-c2nc4ccccc4s2)CCN(C(C)C)C3)cc1OC	+	.
Cc1cc(C)c2c(n1)nn1c(NCCCN(C)C)cc(C)nc21	+	-
CCOc1cccc2sc(N(Cc3ccccn3)C(=O)c3nn(C)cc3C)nc12	+	-
Cc1cc(Nc2ccccc2)nc(N2CCN(C(=O)c3ccc4c(c3)OCO4)CC2)n1	-	.

Assay outcomes as filed in PubChem.
